Data published in paper PMC4336329 (PLoS ONE, 2015).
The campaign covered roughly 310,000 compounds. About 14,000 (4.5%) showed an effect of 50% or more. The effect is printed as a negative number. Shown is part of a subset that was picked to be rich in strong results.

target: human ether-à-go-go-related gene (hERG) potassium channel (human, UniProt Q12809); experiment: primary screen, population patch clamp on CHO cells stably expressing hERG; higher = less effect of the substance
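Also: peak tail current of the secondary pulse compared with the same well before compound.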

Sequence of human ether-à-go-go-related gene (hERG) potassium channel (Q12809 whole entry, looked up): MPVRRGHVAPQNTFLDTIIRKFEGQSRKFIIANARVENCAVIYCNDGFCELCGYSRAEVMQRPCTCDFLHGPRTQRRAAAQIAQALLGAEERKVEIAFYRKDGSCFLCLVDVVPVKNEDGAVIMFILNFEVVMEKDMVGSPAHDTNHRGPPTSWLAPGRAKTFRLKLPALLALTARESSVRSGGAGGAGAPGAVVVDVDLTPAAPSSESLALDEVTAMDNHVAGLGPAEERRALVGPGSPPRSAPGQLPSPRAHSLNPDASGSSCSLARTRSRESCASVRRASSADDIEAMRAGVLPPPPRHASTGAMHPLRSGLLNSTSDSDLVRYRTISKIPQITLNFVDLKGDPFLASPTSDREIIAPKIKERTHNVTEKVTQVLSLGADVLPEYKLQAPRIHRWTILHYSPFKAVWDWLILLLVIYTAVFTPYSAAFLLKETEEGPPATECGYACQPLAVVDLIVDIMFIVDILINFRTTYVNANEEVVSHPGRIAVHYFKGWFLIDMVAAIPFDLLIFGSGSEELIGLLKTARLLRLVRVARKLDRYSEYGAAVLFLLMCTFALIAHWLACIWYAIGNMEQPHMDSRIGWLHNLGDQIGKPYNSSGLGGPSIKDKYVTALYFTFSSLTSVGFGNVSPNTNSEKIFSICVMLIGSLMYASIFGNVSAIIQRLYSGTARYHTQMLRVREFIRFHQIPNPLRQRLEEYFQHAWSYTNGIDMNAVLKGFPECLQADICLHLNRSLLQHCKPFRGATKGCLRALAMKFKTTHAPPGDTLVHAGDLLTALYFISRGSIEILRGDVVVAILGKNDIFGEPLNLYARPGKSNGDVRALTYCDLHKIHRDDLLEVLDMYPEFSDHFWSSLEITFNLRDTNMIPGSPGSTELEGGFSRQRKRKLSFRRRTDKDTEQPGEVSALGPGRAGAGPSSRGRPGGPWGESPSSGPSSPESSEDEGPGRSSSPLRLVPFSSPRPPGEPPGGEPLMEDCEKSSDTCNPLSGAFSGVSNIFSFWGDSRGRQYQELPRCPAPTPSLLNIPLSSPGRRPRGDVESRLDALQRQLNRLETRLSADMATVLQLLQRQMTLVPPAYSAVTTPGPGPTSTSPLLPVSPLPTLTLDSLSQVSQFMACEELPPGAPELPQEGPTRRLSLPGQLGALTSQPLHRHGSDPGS

Compound | hERG current change (%, negative = inhibition) at 10uM [%]
O=S(=O)(c1cccc2nsnc12)N1CCc2ccccc2C1 | -34.8
CCCC[N+]12CCC(CC1)C(=C(c1ccccc1)c1ccccc1)C2.[Br-] | -72.4
COc1ccc(/C=C2\CCc3ccccc3C2=O)cc1Cn1cccn1 | 2.14
O=C(c1cccs1)N1CCn2c1nc1ccccc12 | -25.5
O=C(NCc1cccs1)c1ccccc1[N+](=O)[O-] | -11.4
CCOC(=O)COc1ccc(N)cc1CC(NC(C)=O)(C(=O)OCC)C(=O)OCC | -72.7
COc1cc(CCCN2C(=O)C(=O)NC[C@@H]2CC2CCCCC2)cc(OC)c1OC | 4
Cc1ccc(CNC(=O)CCSCc2ccc(C)cc2)cc1 | -2.27
COc1ccccc1C(=O)Nc1ccnn1C1CCN(CCC(C)c2ccc(C)o2)CC1 (stereo not shown) | -80.8
Cc1csc(SCC(=O)NC2CCCCC2)n1 | -1.79
Cc1ccc(S(=O)(=O)NCC(c2ccc3c(c2)OCO3)N2CCOCC2)cc1 (stereo not shown) | -8.63
O=C1CCC(=O)N1CCC(c1ccc(F)cc1)c1ccco1 (stereo not shown) | 4.27
COC(=O)c1[nH]c2cc(OC)ccc2c1NC(=O)CCN1CCSCC1 | 7.01
O=C(CSc1ccc(Cl)cc1)NCc1ccncc1 | -14.2
CN(Cc1ccc(Cl)s1)C(=O)CNC(=O)CNC(=O)c1ccc(Cl)cc1Cl | -56.8
O=c1[nH]c(=O)n(CCc2ccccc2)c(O)c1C=NC1CC1 | 3.17
COc1ccc(C(=O)N2CCN(c3ccccc3OC)CC2)cc1 | 21
COc1ccccc1OCC(=O)N/N=C1/C=C(C)CC1 | -3.82
COc1ccc2nc(NC(=O)c3cccs3)sc2c1 | 8.71
O=C1CCCc2c1cc(C(=O)NCc1ccco1)c(=O)n2-c1ccc(Cl)cc1 | -69.3
COC(=O)c1[nH]c2ccc(Cl)cc2c1NC(=O)CCN1CCN(C2CCCCC2)CC1 | -80
Cc1cccc(NC(=O)c2sc(NC(=O)c3ccco3)c(C#N)c2C)c1C | 5.79

Compound | hERG current change (%, negative = inhibition) at 10uM [%]
CCOc1ccc(C(=O)CCC(=O)Nc2cc(C)ccn2)cc1 | 11.8
CCOc1ccc(C2=CSC3=NCCN23)cc1 | -4.08
O=C(NCc1n[nH]c(=O)c2ccccc12)C1CC(=O)N(c2ccccc2)C1 (stereo not shown) | -1.81
COc1ccc(NC(=O)CN2C(=O)NC3(CCCC3)C2=O)cc1 | 13.7
O=C(CCNS(=O)(=O)c1ccc(Br)cc1)NCc1ccc2c(c1)OCO2 | -3.3
COc1ccc2nc(NC(C)=O)sc2c1 | -4.83
CC(=O)Nc1c(C)nn(C(C)=O)c1C | 16.4
CS(=O)(=O)N1CCCC(C(=O)NCCN2CCC(Cc3ccccc3)CC2)C1 (stereo not shown) | -28
CCOc1ccc(N/C(N)=N/c2nc(CSc3nnc(C)s3)cc(=O)[nH]2)cc1 | 12.5
Cc1ccc(S(=O)(=O)NCCC(=O)N2CCN(S(=O)(=O)c3ccccc3)CC2)cc1C | -16.6
CCOC(=O)Nc1nnc(Cc2ccc(Cl)c(Cl)c2)s1 | 5.09
COc1cc(/C=N\NC(=O)CNC(=O)C(c2ccccc2)c2ccccc2)ccc1O | -25.7
Cc1cccc(OCCCC(=O)Nc2ccc(S(=O)(=O)N3CCCC3)cc2)c1 | -21.3
Cc1ccc(S(=O)(=O)N(C)CCCC(=O)Nc2ccc(F)cc2)cc1 | -30.1
O=C(CN1C(=O)c2ccc([N+](=O)[O-])cc2C1=O)Nc1cc(S(=O)(=O)N2CCOCC2)ccc1Cl | -60.8
COc1ccc(CNC(=O)[C@@H](NC(=O)C2CCN(C(=O)[C@@H]3CCCN3C(=O)OC(C)(C)C)CC2)C(C)C)cc1 | -9.4
COc1ccc(/C=C2\SC(=O)N(CC(=O)Nc3ccccc3O)C2=O)cc1OC | 9.72
OCCC1CN(CC#Cc2ccccc2)CCN1Cc1ccccc1F (stereo not shown) | -7.93
Cc1cc(=O)oc2cc(Oc3ccc(C(N)=O)cc3[N+](=O)[O-])ccc12 | -20.7
Cc1ccccc1NC(=O)Cn1c(CCC(=O)O)ccc1-c1cccs1 | 15.4
CC(NC(=S)NCCc1ccccc1)C(c1cccs1)N1CCN(Cc2ccccc2)CC1 (stereo not shown) | -41.3
COc1ccccc1N(CC(=O)NCCSc1ccc(Cl)cc1)S(C)(=O)=O | -6.87

Compound | hERG current change (%, negative = inhibition) at 10uM [%]
Cc1cc(C)n(-c2cc(N3CCN(S(=O)(=O)c4ccc(Cl)cc4)CC3)ccc2[N+](=O)[O-])n1 | -32.8
Cl.Fc1cccc(Nc2c3c(nc4ccccc24)CCC3)c1 | -68.2
Cc1ccsc1/C=N/NC(=O)CNC(=O)c1ccc(S(=O)(=O)N2CCOCC2)cc1 | 2.86
Cc1cc(C(=O)CSc2cccc[n+]2[O-])c(C)n1-c1ccccc1 | 13.9
COc1ccccc1N(C)S(=O)(=O)c1ccc(C(=O)Nc2ccncc2)cc1 | -28.6
COC(=O)c1sc(NC(=O)c2cnccn2)c(C(=O)OC)c1C | 18.7
O=C(Nc1nnc(SCc2ccc(Cl)cc2)s1)C1CCCO1 (stereo not shown) | -21.9
CCOC(=O)c1c(NC(=S)NCc2ccccc2)sc2c1CCN(C(=O)OCC)C2 | 32.8
COc1ccc(C(=O)C2CCCN(Cc3ccc(C)s3)C2)c(OC)c1 (stereo not shown) | -53.7
CCOC(=O)CCc1c(C)nc(SCCN2CCCC2)c(C#N)c1C | -63.9
CC/C(=N\NC(=O)C1CC1)c1cccc(Cl)c1 | 30.9
COc1ccc(S(=O)(=O)Nc2ccc(Nc3ccccc3)cc2)cc1 | 5.15
Cc1cccc(CN2CCN(CC(C)C)C(CCO)C2)n1 (stereo not shown) | 17.7
O=C(CN1CCN(c2ncc(C(F)(F)F)cc2Cl)CC1)Nc1ccc2c(c1)OCO2 | -37.7
CC1(C)CC(=O)c2ccc(O)cc2O1 | 4.03
Cc1cc(/C=C(/C#N)C(=O)O)c(C)n1CCC(C)C | 4.68
c1nc(NC2CCCCC2)c2[nH]cnc2n1 | -3.86
COCc1nnc(SCC(=O)NCc2ccccc2)n1-c1ccccc1 | -3.33
c1csc(CNc2nc3ccccc3n2CCN2CCOCC2)c1 | -28
CCn1cnc2cc(NCc3ccc(Br)cc3)ccc21 | -61.3
COc1ccc(CNC(=O)C(C)c2ccc([N+](=O)[O-])cc2)cc1 (stereo not shown) | -21.2
O=C(Nc1cccc(/C=C/c2ccccn2)c1)c1ccc(-n2cncn2)c([N+](=O)[O-])c1 | -24.9

Compound | hERG current change (%, negative = inhibition) at 10uM [%]
CC(C)c1cc(C(=O)N2CCCC(N3CCN(c4ccc(F)cc4)CC3)C2)no1 (stereo not shown) | -72.1
Cc1cc(C)cc(N2CCCn3c2nc2c3c(=O)[nH]c(=O)n2C)c1 | 13.6
O=C(NCCc1c[nH]c2ccccc12)C1CCN(Cc2ccc(Br)cc2)CC1 | -54
Cc1ccc(NC(=O)COc2ccccc2CNC(C)(C)CC(C)(C)C)cc1 | -22.7
O=C(CNC(=O)OCc1ccccc1)Nc1ccc(Br)cc1C(=O)c1ccccc1 | -15.1
CC1(C)COC(c2coc3ccccc3c2=O)OC1 | 3.85
COC(=O)c1ccccc1NC(=O)c1cc2nc(C3CC3)cc(C(F)(F)F)n2n1 | 9.42
O=C(C1=NN[C@@H]2C(=O)N(Cc3ccccc3)C(=O)[C@H]12)c1ccc(F)cc1 | 7.44
Cc1ccc(NC(=S)N(CCN(C)C)C(C)c2ccco2)cc1C (stereo not shown) | -44.3
CCC(=O)N1CCc2cc(S(=O)(=O)N3CCN(C(=O)c4ccco4)CC3)ccc21 | -21.8
CN(C)C(CNC(=O)CSc1nc2ccccc2c(=O)n1Cc1ccco1)c1ccccc1 (stereo not shown) | -67.1
O=c1[nH]c([N+](=O)[O-])nn1C(c1ccccc1)c1ccccc1 | -13.7
Cc1cc(Cl)ccc1NC(=S)NCCc1ccc(S(N)(=O)=O)cc1 | -16.1
O=C(Nc1cccc(C(=O)O)c1)/C(=C/c1ccc2c(c1)OCO2)NC(=O)c1cccc(Br)c1 | 7.35
COc1ccc(-c2nc(S(=O)(=O)c3ccc(C)cc3)c(N3CCCC3)o2)cc1 | 17.2
COc1ccc(C(=O)CSc2ccc(-c3ccco3)nn2)cc1 | -78.1
COCCNC(=O)CSc1nc2ccccc2c(=O)n1CCC(=O)N1CCN(c2ccccc2)CC1 | -35
Nc1ncc([N+](=O)[O-])cc1S(=O)(=O)c1ccccc1 | 8.32
CCCCn1c(CN2CCN(C)CC2)nc2ccccc21 | -67.1
